Hits are enriched below; roughly 3.2% of the tested compounds scored in any of these assays.
esBAF inh = SWI/SNF esBAF complex inhibition; 2% of 350,000 active; mouse ES cells, Bmi1-luciferase knock-in reporter, 24 h; 100% = twice the neutral-well signal; reporter increase, % at 12.5 µM; AID 602393; in the data active = activation above about 40%; inconclusive = no clear call, values can overlap the other calls;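 note: 0% = median of the plate's neutral control wells and 100% = double that signal; a rise in the Bmi1 reporter signal indicates esBAF inhibition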
dFosB act-1 = enhances mouse delta FosB homodimer DNA binding. 0.99% of 340,000 active. purified delta FosB, TAMRA-CDK5 oligo fluorescence polarization; percent of positive-control signal above neutral wells. activation, % at 25 µM;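 active = mean activation above about 17%, with every replicate also reaching it, limit read from the data, passing the limit was not always enough; inconclusive = only one of the two conditions met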
Target sequence (P13346 whole entry, looked up): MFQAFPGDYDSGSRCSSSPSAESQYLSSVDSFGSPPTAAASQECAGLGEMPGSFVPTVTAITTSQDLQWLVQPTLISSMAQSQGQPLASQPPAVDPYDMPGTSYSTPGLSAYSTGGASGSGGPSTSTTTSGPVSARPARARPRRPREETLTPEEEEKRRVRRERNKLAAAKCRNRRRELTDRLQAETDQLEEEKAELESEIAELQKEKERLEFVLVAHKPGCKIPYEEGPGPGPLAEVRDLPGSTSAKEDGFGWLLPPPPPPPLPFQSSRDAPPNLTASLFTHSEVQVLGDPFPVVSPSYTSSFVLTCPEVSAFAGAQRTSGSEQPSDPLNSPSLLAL
CDK5 p35 inh = blocks human CDK5/p35 kinase activity; Q00535+Q15078; Recombinant CDK5/p35, ADP-Glo luminescence, 60 min; inhibition, % at 10 µM; 0.01% of 330,000 active; AID 488839;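 active = highest replicate inhibition of at least 50% and at least 75% of replicates reaching 50%; inconclusive = only one of the two criteria met; inactive = both criteria failed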;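 note: plate controls were DMSO neutral control for no effect and GW8510 at 10 µM for full effect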
Rtt109 HAT inh = C. albicans Rtt109 histone acetyltransferase inhibition. Q5AAJ8. purified Rtt109/Vps75, ThioGlo CoA-SH fluorescence, 4 h. inhibition, % at 34.9 µM. 0.16% of 330,000 active;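 active = inhibition of at least 50% in every replicate; inconclusive = best replicate reaches 50% inhibition but some replicates fall short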
SMARCA2 activ = increases SMARCA2 function in MMTV reporter cells; MG213 cells, MMTV-luciferase reporter, dexamethasone, overnight; activation, % at 9.1 µM; 1% of 370,000 active; in the data active = activation above about 7.8%;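 note: 0% = vehicle wells and 100% = reference activator wells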
DYRK1A inh = inhibitors of rat Dyrk1A kinase. Q63470. ADP-Glo luminescence, NFATc1 peptide. inhibition, % at 12.5 µM. 0.43% of 310,000 active; in the data active = inhibition above about 50%;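 note: plate controls were vehicle with enzyme for no effect and no enzyme for full effect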
dFosB act-2 = activators of mouse delta FosB homodimer DNA binding. purified delta FosB, TAMRA-CDK5 oligo fluorescence polarization; normalised: neutral wells 0, positive control 100. 2,400 tested, under 10 active. shares compounds with dFosB act-1. activation, % at 24.9 µM;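 active = highest replicate activation at or above 34% and every replicate reaching that threshold; inconclusive = meets only one of the two criteria; inactive = meets neither criterion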;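 note: higher polarization means more probe DNA bound by delta FosB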
An asterisk follows results filed as active; ? = inconclusive; / = no result shown.

SMILES	esBAF inh	dFosB act-1	CDK5 p35 inh	Rtt109 HAT inh	SMARCA2 activ	DYRK1A inh	dFosB act-2
COC(=O)[C@H]1[C@H](CO)[C@H]2Cn3c(ccc(/C=C/c4ccccc4)c3=O)[C@H]2N1CC1CCCCC1	8	/	/	/	/	/	/
Cc1cc(N)n2ncc(-c3ccc(Cl)cc3)c2n1	/	-9	-7	1	7	29	/
C[C@@H]1CN([C@@H](C)CO)C(=O)Cc2cc(NS(=O)(=O)c3ccccc3)ccc2O[C@H]1CN(C)S(=O)(=O)c1ccccc1	-2	/	/	/	/	/	/
COc1ccc(Cn2c(=S)[nH]c3cc(C(=O)NCc4cccnc4)ccc3c2=O)cc1	/	24*	0	0	3	-10	1
CN(C)CCCn1c(SCC(=O)N2c3ccccc3Sc3ccccc32)nc2ccccc2c1=O	-2	24*	1	?	4	-2	0
O=C(Nc1ccc(Cl)cc1Cl)NC1CCN(S(=O)(=O)c2ccc(F)cc2)CC1	/	55*	0	-2	-2	-3	1
Oc1ccc(C[C@H]2CNC(=S)N2CC2CCCN2C[C@H](Cc2ccccc2)N2C[C@H](Cc3ccc(O)cc3)N(CCc3ccccc3)C2=S)cc1 (some centres undefined)	5	67*	0	6	-5	/	1
O=Cc1cn(-c2ccccc2)nc1-c1cc2cc(O)ccc2oc1=O	-9	25*	3	11	-1	0	3
COc1ccc(C2c3ccc4ccccc4c3Oc3ncn(Cc4ccco4)c(=N)c32)cc1OC (centres undefined)	-3	53*	0	6	0	1	5
O=C(N/N=C/c1ccc(OC(=O)c2cccc(F)c2)cc1)c1cccnc1	-4	94*	-1	-9	0	-5	-1
O=C(COc1ncnc2ccccc12)Nc1cc([N+](=O)[O-])ccc1Cl	6	21*	-5	-5	-4	0	-1
COc1ccc(C)cc1NC(=O)c1cc2ccccc2o1	8	3	-3	1	3	-3	/
Cc1ccc(Nc2nc(N)c([N+](=O)[O-])c(NCc3ccccc3)n2)cc1	/	47*	0	2	0	4	0
Cc1onc(-c2ccccc2)c1C(=O)NC(=S)NNC(=O)c1cc(-c2ccc(F)cc2)n[nH]1	/	29*	1	1	-5	5	-1
O=C(CSc1nc2ccccc2c(=O)n1Cc1ccc(Cl)cc1)NCc1cccs1	-5	27*	0	-3	-1	2	0
CS(=O)(=O)c1ccc2nc(NC(=O)Nc3ccccc3F)sc2c1	-5	20*	1	-1	7	-2	0
CC(c1ccccc1)N(NC(=O)C(O)(c1ccccc1)c1ccccc1)C(=O)c1ccccc1 (centres undefined)	/	38*	0	-7	-3	/	1
CC(C)CCn1cnc2c(sc3nc4c(cc32)CSC(C)(C)C4)c1=O	/	-7	/	14	-5	4	/
C#CCOCCOCCOCCNc1nc(N2CCN(C(=O)[C@H](CCCCN)n3cc([C@@H](N)CC(C)C)nn3)CC2)nc(N2CCN(C(=O)[C@H](CCCCN)n3cc([C@@H](N)CC(C)C)nn3)CC2)n1	-7	19*	3	?	/	0	?
COc1ccc(C(=O)Nc2ccccc2-c2nnn(CC(=O)Nc3ccc4c(c3)OCCO4)n2)cc1	2	33*	2	-3	6	/	2
COc1ccc(NC(=O)Nc2ccc3c(c2)[C@@H]2C[C@H](CC(=O)NC4CCCCC4)O[C@H](CO)[C@@H]2O3)cc1	-4	/	/	/	/	/	/
Cc1cc(NC(=O)c2ccc(COc3ccccc3Cl)o2)no1	3	7	0	-3	-1	-4	/
O=C(C[C@@H]1C=C[C@@H](NC(=O)CC2CC2)[C@@H](CO)O1)NCc1ccc(-c2ccccc2)cc1	4	/	/	/	/	/	/
Cc1c(NC(=O)c2cc3c(s2)-c2ccccc2OC3)cccc1[N+](=O)[O-]	/	-5	0	8	0	0	/
S=C(Nc1ccc(Cl)cc1)c1nc2ccccc2[nH]1	/	29*	1	-1	5	1	1
SMILES	esBAF inh	dFosB act-1	CDK5 p35 inh	Rtt109 HAT inh	SMARCA2 activ	DYRK1A inh	dFosB act-2
O=C(NCc1ccco1)c1ccc2c(=O)n(-c3ccccc3)c(=O)n(Cc3cccc(F)c3)c2c1	-41	47*	0	10	0	5	-1
Cc1cccc(-n2nnnc2SCC(=O)N(CC(C)C)c2c(N)n(CC(C)C)c(=O)[nH]c2=O)c1	-1	32*	0	-18	-3	0	6
CC(=O)c1nn(-c2cccc(Br)c2)cc1C(=O)c1ccc(Cl)cc1	1	28*	-1	/	3	-3	4
O=C(CCn1c(=S)[nH]c2cc3c(cc2c1=O)OCO3)NCc1cccc(Cl)c1	-1	21*	0	-6	0	-1	-1
COc1ccc(CCNC(=O)c2cc(S(=O)(=O)N3CCc4ccccc43)ccc2F)cc1OC	9	/	/	/	2	/	/
O=C(Cn1nc(C(=O)O)c2ccccc2c1=O)Nc1ccc(Br)cc1	-1	5	-1	8	-4	2	/
O=C(CSc1nc2ncc(Cl)cc2[nH]1)c1c[nH]c2ccccc12	/	22*	1	-7	0	5	-4
CC(C)CC#Cc1cnc2c(c1)C(=O)N([C@H](C)CO)C[C@H](C)[C@H](CN(C)C(=O)C1CCOCC1)O2	-4	/	/	/	/	/	/
CCn1nc(NC(=O)c2ccccn2)c2cc3cc(C)ccc3nc21	16	21*	0	-3	2	-11	-4
O=C(NNC(=O)c1cc2ccccc2o1)c1ccc(F)cc1	20	0	0	3	3	2	/
CO[C@H]1CN(C)C(=O)c2ccc(NC(C)=O)cc2OC[C@H](C)N(Cc2cc(F)ccc2F)C[C@@H]1C	1	/	/	/	/	/	/
Cc1cccc(NC(=O)Cn2c(C)c(C#N)c3ccccc32)c1C	-5	32*	0	3	-2	-3	0
COC(=O)C[C@H]1C[C@@H]2c3cc(NC(=O)Nc4ccc(OC)cc4)ccc3O[C@@H]2[C@H](CO)O1	0	/	/	/	/	/	/
CCC(=O)N1C[C@@H]2[C@H](c3ccccc31)[C@@H](CO)N2C(=O)Nc1ccccc1	-3	/	/	/	/	/	/
O=[N+]([O-])c1ccc(/C=N/NC(=S)Nc2ccccc2F)o1	24	-8	/	20	-1	6	/
CCn1c(COc2cccc(C)c2C)nnc1SCC(=O)Nc1cc(C)on1	/	?	0	0	4	-2	/

Assay outcomes deposited in PubChem by several laboratories.
